Out of some 48,000 compounds screened, about 13,000 (27%) showed an effect of 50% or more. This is one part of the list.
tested on: Wolbachia pipientis; assay: Anti-Wolbachia Cell-Based Screen; format: functional; parameters: scale not given: in the data most compounds retested in dose-response had high values; conditions: 5 µM

Compound | Percent Effect [%]
CC(C)c1ccc(C(N)c2cccs2)cc1 (centres undefined) | -4.854
CC(C)Nc1ncccc1C(=O)NC1CC(=O)N(CC(F)(F)F)C1 (centres undefined) | 5.646
O=C(O)C(F)(F)F.O=C(O)C(F)(F)F.O=C1CC[C@H]2[C@H](CCN2c2ncc(F)cn2)N1c1cccnc1 | -9.717
Cc1nc(C)c(S(=O)(=O)NC(=O)c2ccsc2)s1 | 101.1
Cc1ccnn1-c1ccc(C(=O)N2CCN(c3cnccn3)CC2)cc1 | 15.98
CCN(CC(F)(F)F)C(=O)C1CCCN(Cc2nc(C)c(C)o2)C1 (centres undefined) | -1.409
COc1cc(C)cc(C(C(=O)O)N(C)Cc2cnn(C)c2)c1OC (centres undefined) | -13.95
CC(C)(C)OC(=O)NCCNC(=O)c1cnc(-c2ccccc2)nc1 | -9.911
O=C(O)CCCC(=O)N1CCC(c2noc3cc(F)ccc23)CC1 | 110.7
CN(Cc1cncnc1)[C@H]1CN(C(=O)c2ccc[nH]2)[C@@H]2CCCO[C@@H]21 | 103.1
CCN1CCN(CC(O)c2ccc(OC(F)(F)F)cc2)CC1 (centres undefined) | 1.039
COc1cccc(-c2nc3c([nH]2)CCNC3)c1F | -6.974
CN(C)Cc1cnc(C2CCN(C(=O)c3cccc(F)c3)C2)[nH]1 (centres undefined) | 98.09
Cn1cccc1-c1nnc(C2(c3ccc4c(c3)OCO4)CCOCC2)o1 | -12.47
O=S(=O)(NC(CO)Cc1c[nH]c2ccccc12)c1cncc(F)c1 (centres undefined) | 0.282
COc1ccc(C2C3=C(COC3=O)Nc3[nH]nc(C)c32)cc1OC (centres undefined) | 3.297
COCCCNC(=O)CN(C)C1CCCN(c2cccnn2)C1 (centres undefined) | 138.8
COc1ccc(C(=O)N(C)Cc2nnc3ccccn23)c(OC)c1OC | 155.5
Cc1cc(-c2c[nH]nc2C2CCCCN2C(=O)c2ccccc2)on1 (centres undefined) | 116.8
COc1ccc(-c2c[nH]c([C@@H]3COCCN3)n2)cc1 | -8.862
NC(=O)CCn1cc(CNCCCc2csc(N)n2)c2ccccc21 | 2.752
COCc1cc(N(CC(F)F)C2CC2)n2ncnc2n1 | -15.21

Compound | Percent Effect [%]
CN1CC(NC(=O)Cc2csc(C(C)(C)C)n2)CCC1=O (centres undefined) | -3.161
O=C(Cc1ccccc1)N1CCC2(CC1)CC(Nc1cnccn1)CO2 (centres undefined) | 117.3
O=C(CN1CCc2c(ncn2C2CC2)C1)NC1CCN(C2CC2)CC1 | 121.2
CC(C)[C@H](Nc1cc(-c2ccncc2)nc2ccnn12)C(N)=O | -7.86
Cc1cc(C(=O)N2CCCCC2C)ccc1NC(=O)N1CCOCC1 (centres undefined) | 99.93
Cc1cnn(CC(=O)N2CCC3(CCC(=O)N(CCCO)C3)CC2)c1 | -87.52
CC[C@@H]1N(Cc2ccc(OC)cc2)CCC[C@]12CCC(=O)N2CCOC.O=C(O)C(F)(F)F | 91.26
O=C(NCC1(CO)CC1)c1ccccc1F | -18.48
CC(CNC(=O)c1ccc(F)cc1Cl)N1CCCC1 (centres undefined) | 2.022
O=C(CSc1ccc2c(c1)OCCO2)NS(=O)(=O)c1ccccc1Br | -0.599
O=C(NCCN1CCOCC1)NCc1ncc(-c2ccccc2)o1 | 4.39
CC(C)NC(=O)N1CCC(c2nccn2C(C)C)CC1 | 0.5032
C[C@H]1C[C@H]2CN(C(=O)c3ccncn3)CC[C@H]2O1 | 2.98
CSCCCN1CC[C@@H](NC(=O)c2cnccn2)[C@H](O)C1 | -11.75
O=C(CCc1nc(Cl)n[nH]1)N1C[C@H](CO)C[C@H](CN2CCCC2)C1 | -2.773
Cn1cc(-c2cnc(-c3ccnn3C)nc2)cc1C(=O)NC1CC1 | 95.89
O=C(Cc1ccc2c(c1)OCO2)N1CCN(c2ccncc2)CC1 | -22.19
CC1CN(C)CCN1C(=O)c1cnc2onc(CC(C)(C)C)c2c1 (centres undefined) | 4.024
CCOCCCn1c(NC(=O)c2scnc2C)nc2ccccc21 | 25.92
O=C(NC1CCCN(c2ccc(OC(F)F)cc2)C1)c1cnc[nH]1 (centres undefined) | -8.702
NC1(c2nc(-c3ccccc3)cc(=O)[nH]2)CCCC1 | -3.244
CSCCC(Nc1nc(C)cc(C)n1)C(=O)NC1CC1 (centres undefined) | 102.4

Compound | Percent Effect [%]
CCc1noc(C(C)N(C)CC(=O)Nc2c(C)cccc2C)n1 (centres undefined) | -11.68
CN(CCn1cccn1)C1CCCN(Cc2noc(C3CC3)n2)C1 (centres undefined) | 100.3
CC(C)c1nc(O)c2nnn(C[C@H]3CCCN(Cc4cccs4)C3)c2n1 | 127.4
COCCCS(=O)(=O)N1CCN(Cc2cccn2C)CC1 | -42.29
CC(C)Cc1noc(-c2ccc(NCc3noc(C(C)C)n3)nc2)n1 | 13.03
CC(=O)c1cccc(OCCCC(=O)NCC2CCCN2C)c1 (centres undefined) | -10.21
COC(=O)CCNC(=O)c1cccc(C(=O)N(C)c2ccccc2)c1 | 2.44
COC[C@H]1CNC(=O)[C@@H]2CCN(Cc3ccc(F)cc3)CC[C@H]12.O=C(O)C(F)(F)F | -11.52
CN(CC(=O)Nc1ccncc1)CC1CCCN1c1cccnn1 (centres undefined) | 2.636
O=C(CNCC1CCCN1c1cccnn1)NCCc1cccs1 (centres undefined) | 4.052
CSCCC(C)NC(=O)c1cccc(-c2n[nH]c(C)n2)c1 (centres undefined) | -6.222
O=C(NC1(c2nc(C3CC3)no2)CCCCC1)c1ccncc1 | -8.803
Cc1ccccc1OCC(=O)N1CC[C@]2(C[C@@H](OCC3CC3)CO2)C1 | 14.13
Cn1nc(C(=O)NC2CC2)cc1NC(=O)C1CC1 | -11.77
CCn1cc(NC(=O)c2cccc(OCC(F)(F)F)n2)cn1 | 10.55
O=C(CC1CC1)NC[C@]12COC[C@H]1CN(c1ncc(F)cn1)C2.O=C(O)C(F)(F)F | -10.91
COc1ccc2c(c1)CCCN2C(=O)CN1CCOC(C)C1 (centres undefined) | -7.941
Cc1csc(CN(C)CCOc2ccccc2)n1 | -0.03273
CC1CN(S(=O)(=O)c2ccc(F)cc2F)c2cccnc2O1 (centres undefined) | -5.201
O=C(C[S+]([O-])Cc1c(F)cccc1Cl)N1CCc2sccc2C1 (centres undefined) | 13.7
Cc1cccc2[nH]c(C3CCCN(Cc4ccc(CO)o4)C3)nc12 (centres undefined) | -5.911
COc1ccccc1[C@@H]1CN(C(=O)c2csc(C)n2)C[C@H]1C(=O)O | -8.955

Compound | Percent Effect [%]
CNC(=O)[C@H]1C[C@@H]2CN(Cc3ccc(C)cc3)C[C@H]1O2.O=C(O)C(F)(F)F | 103.7
COc1c(C)cnc(CNC(=O)CCOCc2ccccc2)c1C | 7.332
CN(C)[C@@H]1CN(Cc2ccc(O)cc2)C[C@H]1c1cn(C)c2ccccc12.Cl | 86.16
CCN(CC(=O)NC)S(=O)(=O)c1cnc2c(c1)c(C)nn2C | -1.026
CCN(Cc1nonc1C)C(=O)c1cnccn1 | -6.24
CC(NCCNS(=O)(=O)c1cccc(Cl)c1)C1CCOCC1 (centres undefined) | -16.43
CC(O)CN1CCC(CN(C)Cc2ccc(C(N)=O)cc2)CC1 (centres undefined) | 3.378
Cn1ccnc1CN(CCO)Cc1ccc(C(F)(F)F)cc1 | -12.47
COc1cccc(CN2CCCC(Nc3cccc(F)c3)C2)c1O (centres undefined) | -12.95
CN(C)S(=O)(=O)N1CCN(C(=O)c2ccc3ccn(C)c3c2)CC1 | 5.412
O=C(c1ccoc1)N1CCCC1C1CCN(Cc2ccccc2)CC1 (centres undefined) | -51.53
CC(C)c1nnc(NC(=O)N(C)Cc2ccc(C(N)=O)cc2)s1 | 102.8
CC(c1cccc(-c2ncccc2F)c1)N(C)C (centres undefined) | 118.4
CN(C)c1ncnc2c1CCN(S(=O)(=O)c1cccc3nsnc13)C2 | 10.74
CC(=O)N(C)Cc1ncn2c1CN(C(=O)C1CCCO1)CCC2 (centres undefined) | 106.4
O=C(NCC1CC1)C1CN(Cc2cccs2)Cc2ccnn2C1 (centres undefined) | 124.8
O=C(c1cccc(S(=O)(=O)NC[C@@H]2C[C@H](F)CN2)c1)N1CCCCC1 | 0.137
O=C(NC1CC1)C1CCc2nnc(C3CC3)n21 (centres undefined) | 105.6
C1CC(CN2CCO[C@H]3[C@H](OCC4CC4)CC[C@@H]32)CCO1.O=C(O)C(F)(F)F | -2.542
Cc1ncc(CN(C)C(=O)c2ccc3c(c2O)OC(C)(C)C3)s1 | -9.378
CCOc1ccc(NC(=O)c2cnc(N3CCCC3)nc2C)cc1 | 17.2
CCSCCNC(=O)C(c1cccc(F)c1)N(C)C (centres undefined) | -18.47

Compound | Percent Effect [%]
CCOc1cc(C(=O)N2CCCC(c3noc(C)n3)C2)ccn1 (centres undefined) | -8.742
CCOc1cccnc1C(=O)N1CC=C(c2ccc(O)cc2)CC1 | -4.198
O=C(c1cccc(F)c1)N1CCc2ncc(Cn3cccn3)n2CC1 | 90.68
COCCC(=O)N1CC[C@H]2C(=O)N(c3ccsc3)CCO[C@H]2C1 | -5.602
CCN(CC1CCOC1)C(=O)c1ccccc1S(=O)(=O)CC (centres undefined) | 111.1
O=C(O)C(F)(F)F.O=C(O)C(F)(F)F.c1csc(CN2CCC3(CC2)CCN(CC2CC2)CC3)n1 | 12.33
O=C(O)c1ccccc1-c1c(-c2ccccc2)ncn1C[C@H]1CCCN1 | -12.22
CN1CCCN(C(=O)c2cnc(Cc3c(Cl)cccc3Cl)nc2O)CC1 | 6.628
Cc1nn(C)c(C)c1CCC(=O)Nc1cccn(C)c1=O | 0.3485
Cc1cnn(CC2CN(Cc3nc4ccccc4c(=O)[nH]3)CCO2)c1 (centres undefined) | 128.5
Cc1cnc(N2Cc3nccn3CC(Cn3nc(C)nc3C)C2)nc1 (centres undefined) | 1.951
Cc1cc(CN(C)C(=O)c2ccc(F)cc2Br)no1 | -8.681
Cc1nccc(-c2cccc(NCC(=O)N3CCCCCCC3)c2)n1 | 4.13
Cc1nc(CN(C)C2CCN(CC3CCCC3)C2)no1 (centres undefined) | 93.14
CCC(=O)N1CCN(C(=O)Nc2cccc(F)c2)[C@H]2CS(=O)(=O)C[C@H]21 | 4.618
CCC[C@@H](NC(N)=O)C(=O)N1CCc2ccccc2CC1 | 5.215
Cn1cc(CNC(=O)NCCOc2ccc(F)c(F)c2)cn1 | -13.41
CS(=O)(=O)CCN1CCN(c2ccc(Cl)cn2)CC1 | -5.169
Cn1c(CN2CCC(OCc3cccnc3)CC2)cc2ccccc21 | -15.6
COc1cc(-c2cnnc(NCCSC)n2)cc(OC)c1OC | -5.891
CCn1cc(-c2nccnc2C2CCCN(C(C)=O)C2)cn1 (centres undefined) | 156.7

— ChEMBL document CHEMBL3988442, “University of Dundee, Small-Polar-MMV Screening Library” (2021)
